# Test results published in PubChem BioAssay (EPA / NIEHS).
# Activity calls are given as the source filed them. Rule for the calls: active = hit-call score of the fitted dose curve at least 0.9, where 1 is the maximum; inactive = score below 0.9.
# Assay: CEETOX_H295R_ANDR: CeeTox H295R High-throughput Steroidogenesis Assay for Androstenedione (ANDR) (AID 2283436)
# Details: actives raise or lower the signal
# Procedure: CEETOX_H295R is a cell-based, multiplexed-readout assay that uses H295R, a human adrenal gland cell line, with measurements taken at 48 hours after chemical dosing in a 96-well plate.CEETOX_H295R_ANDR is one of 23 assay component(s) measured or calculated from the CEETOX_H295R assay. It is designed to make measurements of hormone induction, a form of inducible reporter, as detected with absorbance signals by HPLC-MS-MS technology.Data from the assay component CEETOX_H295R_ANDR was analyzed into 1 assay endpoint. This assay endpoint, CEETOX_H295R_ANDR, was analyzed with bidirectional fitting relative to DMSO as the negative control and baseline of activity. […] To generalize the intended target to other relatable targets, this assay endpoint is annotated to the steroid hormone intended target family, where the subfamily is androgens.
# Cell culture and media preparation procedures were conducted in accordance with OECD Test No. 456 guidelines, with minor modifications. H295R cells (ATCC CRL-2128) were expanded for 5 passages and frozen in batches in liquid nitrogen. Prior to the steroidogenesis assay, H295R cells were thawed and passed at least 4 times. The maximum passage was 10. Cells were maintained in a 1:1 mixture of DMEM/F12 supplemented with 5ml/L ITS+ Premix (BD Bioscience) and 12.5 ml/L Nu-Serum (BD Bioscience). After seeding cells into 96-well plates at 50-60% confluency, cells were allowed to adhere overnight. […] Test chemicals were incubated for 48 hours, then the medium was removed and split into 2 vials containing approximately 75uL each, and stored at -80 C prior to hormone analysis. For steroid quantification, media samples were shipped to OpAns, LLC (Durham, NC) on dry ice, and samples were thawed to room temperature prior to liquid-liquid extraction. Steroid hormones were extracted from media samples using methyl tertbutyl ether (MTBE). An extra derivatization with dansyl chloride was included for estrogen (estrone and estradiol) detection only. Steroid hormones were separated by HPLC, eluted using a reverse phase C18 gradient with electrospray positive ionization, followed by quantification by tandem mass spectrometry (MS/MS). Data were acquired on a MassHunter Workstation Acquisition version B03.01 (Agilent Technologies, Inc.) and processed using MassHunter Quantitative Analysis for QQQ. Accuracy was determined for each hormone analyte from 3 standards to determine upper and lower limits of quantification (ULOQ and LLOQ, respectively) using a 7-point standard curve. Precision and accuracy of the extraction and quantification methods were calculated as the percent relative standard deviation (%RSD) of the spiked standards and percent spiked standard recovered, respectively. […] Test medium was removed following chemical exposure, and cell viability was evaluated in the same wells by MTT. MTT procedures were as follows: after removal of test medium, 500 uL of 0.5 mg/ml of 3-[4,5-dimethylthiazol-2-y]2,5-diphenyltetrazoliumbromide solution was added to the cells. Following a 4-hour incubation at 37 C and 5% CO2 to allow formazan-crystal formation, the MTT solution was removed and blue formazan salt crystals were solubilized using 500uL anhydrous isopropanol with shaking for 20 minutes. Absorbance was read at 570 and 650nm using a Packard Fusion microplate reader. Background correction of absorbance units was used to determine percent change relative to controls. […] When a test chemical reduced cell viability to 20% - 70%, the test chemical was diluted 10-fold and re-evaluated, but if cell viability was <20%, then the test chemical was diluted 100-fold and re-evaluated. Test chemical dilutions were made until cell viability was >/=70%. MTT assays were also conducted for duplicates of all concentrations of chemicals tested in concentration-response studies.
SMILES,outcome,AC50
O=C(c1ccccc1)c1ccc(Cl)cc1,inactive,
CC1CCCCC1,inactive,
CSc1ccc(O)cc1C,,78 µM (active)
CCOCOCC,inactive,
CCN(CC)c1ccc(N=Nc2ccccc2)cc1,inactive,
O=C1c2ccccc2C(=O)c2c(Cl)cccc21,inactive,
Oc1ccc2c(c1)CCC2,inactive,
CCN(CC)c1ccc(C=O)cc1,inactive,
CCCCCCCCCc1ccc(OCCO)cc1,inactive,
C[C@]12CC[C@H]3C(=CCc4cc(O)ccc43)[C@@H]1CCC2=O,,8.03 µM (active)
Cc1cc(O)c(C(C)(C)C)cc1C(C)(C)C,inactive,
Cc1cccc(C)n1,inactive,
O=C1C=CC(=O)N1c1ccccc1,inactive,
CCCCCCCCCCCCC[N+](C)(C)Cc1ccccc1,,0.307 µM (active)
CCn1c2ccccc2c2ccccc21,,50 µM (active)
